Compound activity (PubChem)
A selection: hits, their analogues and other compounds. The true share with any hit is near 3.5%.
Bead autofluor = counter-screen for toxin protease inhibitors: compound fluorescence. compound autofluorescence counterscreen, microsphere flow cytometry; active compounds read high. fluorescence intensity (concentration not given with the values). actives 3.1% (n = 360,000). AID 624483; in the data active = fluorescence intensity above about 16000; inconclusive = no clear call, values can overlap the other calls
BoNT-F LC inh = BoNT/F light chain protease inhibitors, primary screen, biochemical, flow cytometry, MLPCN library; actives 0.22% (n = 360,000); Multiplex microsphere protease cleavage assay; inhibition, % at 10 µM; in the data active = inhibition above about 35%, passing the limit was not always enough; inconclusive = no clear call, values can overlap the other calls; note: plate controls were buffer without enzyme for full effect and enzyme alone for no effect
BoNT A protease = BoNT/A light chain protease inhibitors, primary screen, biochemical, flow cytometry, MLPCN library. AID 588499, 2011. multiplex microsphere protease substrate cleavage. inhibition, % at 10 µM. actives 0.17% (n = 360,000). Botulinum neurotoxin type A light chain protease (Clostridium botulinum A str. ATCC 3502); note: plate controls were buffer without enzyme for full effect and enzyme alone for no effect
Anthrax LF prot = Bacillus anthracis LF protease inhibitors, primary screen, biochemical, multiplex microsphere, MLPCN library; Lethal factor (Bacillus anthracis), P15917; multiplex microsphere protease cleavage assay; inhibition, % at 10 µM; actives 0.12% (n = 360,000); note: plate controls were buffer without enzyme for full effect and enzyme alone for no effect
Target sequence (P15917 whole entry, looked up): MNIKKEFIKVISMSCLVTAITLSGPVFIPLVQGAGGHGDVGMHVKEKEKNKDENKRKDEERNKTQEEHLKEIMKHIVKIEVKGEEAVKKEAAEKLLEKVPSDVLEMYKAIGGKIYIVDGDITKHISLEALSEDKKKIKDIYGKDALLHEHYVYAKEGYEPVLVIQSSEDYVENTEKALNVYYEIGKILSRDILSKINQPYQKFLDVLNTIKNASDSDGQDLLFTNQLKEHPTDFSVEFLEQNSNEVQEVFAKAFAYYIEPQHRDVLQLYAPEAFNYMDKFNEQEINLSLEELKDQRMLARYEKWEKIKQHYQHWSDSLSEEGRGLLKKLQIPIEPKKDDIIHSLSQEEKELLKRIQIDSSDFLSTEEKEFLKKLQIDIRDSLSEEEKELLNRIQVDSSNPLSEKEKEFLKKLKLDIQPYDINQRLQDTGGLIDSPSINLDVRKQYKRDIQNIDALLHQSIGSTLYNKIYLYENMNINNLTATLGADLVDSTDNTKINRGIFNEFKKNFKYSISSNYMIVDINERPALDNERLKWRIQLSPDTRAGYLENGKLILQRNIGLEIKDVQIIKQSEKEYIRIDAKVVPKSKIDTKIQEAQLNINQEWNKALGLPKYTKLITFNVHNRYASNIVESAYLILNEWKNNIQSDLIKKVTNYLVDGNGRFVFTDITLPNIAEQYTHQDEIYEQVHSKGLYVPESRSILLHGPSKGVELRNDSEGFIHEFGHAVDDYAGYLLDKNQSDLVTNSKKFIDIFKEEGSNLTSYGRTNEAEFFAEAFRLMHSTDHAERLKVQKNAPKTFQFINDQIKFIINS
3CLpro inhibitor = SARS-CoV 3CLpro protease inhibitors, primary screen, biochemical, quenched FRET | Replicase polyprotein 1ab (Severe acute respiratory syndrome coronavirus), P0C6X7 | recombinant SARS-CoV 3CLpro, quenched FRET peptide cleavage | inhibition, % at 6 µM | actives 0.14% (n = 290,000) | AID 1706, 2009; in the data active = inhibition above about 12%
Starred values were filed as active, the others as inactive; ? = inconclusive; . = no result shown. Cut-off read from the data, not from the text of the source, unless noted: active = inhibition above about 30%; inconclusive = no clear call, values can overlap the other calls; inactive = below that.

SMILES	Bead autofluor	BoNT-F LC inh	BoNT A protease	Anthrax LF prot	3CLpro inhibitor
Cc1ccc(C2=NN(S(C)(=O)=O)C(c3cccs3)C2)cc1 (centres undefined)	?	-16.3	-1.9	-8.1	-0.2
O=C(Nc1ccccc1)c1ccc(S(=O)(=O)NCc2ccco2)cc1	4808	4.1	-0.1	-0.7	5.6
COCCn1c(=S)[nH]c2cc(C(=O)NCCCN3CCOCC3)ccc2c1=O	22856*	-2.0	-1.7	-0.5	-7.5
Cc1nc2c(C#N)c[nH]n2c(=O)c1Cc1ccccc1	7242	-4.9	0.2	-1.6	0.9
COc1cc(-c2cc(-c3ccccc3)nc(SCC(=O)Nc3nccs3)c2C#N)cc(OC)c1OC	2343	1.2	0.4	-1.3	-2.1
Cc1cccc(CSc2nnnn2-c2ccccc2)c1	2478	3.5	0.3	-4.0	-2.9
COc1ccc(CCNC(=S)NC(=O)c2cccc(Cl)c2)cc1OC	3811	6.7	1.0	?	-1.9
O=C(Nc1cccn2ncnc12)C(Cl)Cl	4004	?	-0.9	-0.9	2.4
O=C(O)CCn1c(=O)oc2cc(S(=O)(=O)N3CCCC3)ccc21	3844	0.7	-0.5	3.2	.
CCOC(=O)NC1(C(F)(F)F)C(=O)N(Cc2ccccc2)C2=C1C(=O)CC(C)(C)C2 (centres undefined)	25964*	-8.2	-3.7	-3.6	-4.3
COc1ccccc1CN(Cc1cc2cc3c(cc2[nH]c1=O)OCCO3)Cc1nnnn1Cc1ccco1	23267*	-5.4	-0.2	-4.4	0.3
CCNC(=O)CSc1nnc(-c2cccc(S(=O)(=O)N(CC)CC)c2)n1CCc1ccccc1	20492*	-0.4	-0.3	-1.5	4.5
CC(=O)c1nn(-c2cccc(Br)c2)cc1C(=O)c1ccc(C)cc1	?	?	-1.4	?	0.3
COc1ccc(C(=O)COC(=O)CCn2c(C)csc2=O)c(OC)c1	3749	2.5	-0.1	-2.2	.
CC(=O)O[C@H](COc1c2ccoc2cc2oc(=O)ccc12)C(C)(C)O	3898	-7.7	0.5	3.0	.
CCCn1c(SCC(=O)Nc2nnc(C)s2)nnc1C1CC1	5531	5.2	-0.9	0.6	1.1
CCN(CC(=O)NC1CCS(=O)(=O)C1)c1ccc(S(=O)(=O)N(CC)CC)cc1[N+](=O)[O-] (centres undefined)	3936	4.7	-0.6	3.7	.
COc1ccc(-n2nc(C(=O)NCC(=O)NCc3ccco3)c3ccccc3c2=O)cc1Cl	21931*	2.5	1.1	-4.5	-0.3
Cc1cc(C)c(NN=c2c(=O)c3ccccc3c2=O)c(C)c1	16485*	-1.3	-1.0	-2.9	-1.5
CC1CCCN(CC(O)CN)C1 (centres undefined)	17684*	-41.2	-14.0	-18.2	0.8
Cc1ccc(S(=O)(=O)N(Cc2cccnc2)Cc2cc3ccccc3[nH]c2=O)cc1	5593	0.1	0.7	-0.3	1.9
Cc1ncoc1C(=O)Nc1ccc2c(c1)OCCO2	18125*	5.7	5.8	-5.2	2.2
O=S(=O)(NCc1ccccc1)c1ccc(Cl)cc1	3948	13.0	0.0	1.1	1.3
O=C(O)c1ccc(-c2ccccn2)s1	3915	-12.3	-2.7	-2.9	1.6
COc1ccc(/C=C(\C#N)C(=O)NCC2CCCO2)cc1OC (centres undefined)	9029	9.0	2.0	-3.6	4.5
SMILES	Bead autofluor	BoNT-F LC inh	BoNT A protease	Anthrax LF prot	3CLpro inhibitor
Cc1oc2ccccc2c1-c1cn2c(n1)SCC2	23992*	-5.0	?	-5.0	2.2
COc1ccc(C)cc1-n1nnnc1SCC(=O)N1CCC(C(=O)Nc2nccs2)CC1	23303*	-2.0	?	-0.9	-4.3
Cc1cc2ccccc2nc1SCC(=O)Nc1nc(-c2ccccc2)cs1	16277*	-2.4	-0.3	-0.4	-4.2
Cc1ccccc1C(=O)NNc1ccc([N+](=O)[O-])cc1	19390*	10.5	?	-8.1	1.8
Cc1ncsc1C(=O)Nc1nc2c(s1)CCCC2	9942	-2.0	-1.4	-1.8	-1.5
O=C1/C(=C/c2cccc([N+](=O)[O-])c2)N2CCC1CC2	2260	3.1	0.7	1.4	2.6
CSc1nc(N)nc(SCC(=O)CC(=O)OC(C)C)c1C#N	20850*	-3.2	?	-0.3	-0.3
O=C1CC(c2ccc(S(=O)(=O)N3CCN(c4ccccc4)CC3)cc2)CN1 (centres undefined)	9755	-18.3	-1.7	-0.3	-2.2
Cc1ccccc1SCC(=O)NC1CCOC1=O (centres undefined)	22927*	2.2	1.2	-1.8	-5.2
O=C(O)c1ccccc1C(=O)Nc1ccccn1	23171*	1.3	0.7	-2.4	0.3
Cc1cc(Br)ccc1NC(=O)CN(C)C(=O)c1cccc(S(=O)(=O)N2CCN(C)CC2)c1	3939	-5.4	-0.3	-3.2	.
Cc1nc(SC(C(=O)c2ccccc2)c2ccccc2)n[nH]1 (centres undefined)	20864*	4.6	3.7	-0.3	1.1
Cc1cccc(Cn2cnc3c(nnn3Cc3ccccc3F)c2=O)c1	22956*	1.3	2.9	-2.6	1.0
CC1(C)CC(=O)C2=C(C1)N(Cc1ccco1)C(=O)C2(NC(=O)c1cccnc1)C(F)(F)F (centres undefined)	20736*	-1.1	?	-3.3	4.9
CCOC(=O)c1nn(-c2cccc(Cl)c2)c2nc(CC(C)C)c(C#N)c(=O)n12	10003	5.3	-0.5	4.2	-5.0
O=C(c1ccc(C(F)(F)F)cc1)c1c[nH]c(C(=O)NCCCn2ccnc2)c1	19564*	0.6	?	-1.0	4.8
CCOC(=O)N1CCC(NC(=O)c2oc3c(c2C)-c2[nH]ncc2CC3)CC1	20954*	-4.7	?	-3.9	3.6
O=C(Nc1c2c(nn1-c1ccccc1)CS(=O)C2)c1ccc(Br)o1 (centres undefined)	6460	3.8	0.5	-3.1	1.0
Cc1ccc(N(C(=O)Cn2nnc(-c3ccc(F)cc3)n2)C(CC(C)C)C(=O)NCC2CCCO2)cc1 (centres undefined)	23138*	-3.7	-0.8	0.0	3.6
C=CCc1cccc2ccc(=O)oc12	6128	37.0*	4.3	19.1	2.8
COc1ccc(/C=C2\CC/C(=C\c3ccc(OC)c(OC)c3)C2=O)cc1OC	6628	-4.4	-0.4	0.8	-1.4
CCN=C1S/C(=C\c2ccc(O)c(OCC)c2)C(=O)N1CC	2581	0.3	0.2	0.5	-1.5
CC(=NNC(=S)N(Cc1ccccn1)Cc1ccccn1)c1cnccn1	4053	44.9*	16.3	40.0*	.
Cc1nn(-c2ccccc2)c2sc(C(=O)NNC(=O)COc3ccccc3)cc12	22047*	1.1	?	-5.4	1.1
CC(C)(CO)N=Cc1c(O)[nH]c2ccccc12	?	10.0	-0.6	-1.5	-2.3
Cc1onc(-c2ccccc2)c1C(=O)Oc1cccnc1	21663*	4.6	1.4	-2.7	-3.7
COc1cc(C(=O)N2CCC(NC(=O)C(Cc3ccc(C)cc3)NC(C)=O)CC2)cc(OC)c1OC (centres undefined)	22816*	-1.2	-0.5	-3.8	-4.7
O=C(Nc1ccccc1C(=O)NCCCn1ccnc1)c1ccccc1	20501*	-1.5	-1.3	-0.9	-2.1
